# Reference: paper PMC7819943, “Rice protein-binding microarrays: a tool to detect cis-acting elements near promoter regions in rice”
# In all, about 68,000 sequences were measured (“fluorescence intensity (a.u.)”: median about 9,100, highest 2% from about 16,000 on). This excerpt belongs to a sample that is enriched for the highest values.
# Molecular target: OsWRKY34 (Oryza sativa, UniProt Q0JBA9 1-250)
# Assay: protein-binding microarray (RPBM); PBS, 2% BSA, 51.3 ng/ul salmon testes DNA, 50 uM zinc acetate, 200 nM TF, 25 C, 1 h; high values mean tight binding
# Settings: protein: recombinant; tags: N-terminal polyhistidine and DsRed monomer fusion (pET32a); label: CyDye5-dUTP incorporated in the synthesized complementary strand; 3' TTTTT single-stranded linker to array surface; dsDNA, one strand shown
# Procedure, shortened: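 Per-feature fluorescence intensity (arbitrary units), read on an Axon 4000B scanner, is the binding signal. Transcription factors carrying an N-terminal polyhistidine tag and DsRed fusion were expressed in E. coli BL21-CodonPlus and purified on Ni–NTA. A custom Agilent array, made double-stranded by primer extension with Cy5-dUTP and blocked with 2% BSA, was incubated with 200 nM protein in PBS, 2% BSA, salmon testes DNA and 50 µM zinc acetate at 25 °C for 1 h and then washed.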
# Sequence of OsWRKY34 (Q0JBA9 entry or part of it): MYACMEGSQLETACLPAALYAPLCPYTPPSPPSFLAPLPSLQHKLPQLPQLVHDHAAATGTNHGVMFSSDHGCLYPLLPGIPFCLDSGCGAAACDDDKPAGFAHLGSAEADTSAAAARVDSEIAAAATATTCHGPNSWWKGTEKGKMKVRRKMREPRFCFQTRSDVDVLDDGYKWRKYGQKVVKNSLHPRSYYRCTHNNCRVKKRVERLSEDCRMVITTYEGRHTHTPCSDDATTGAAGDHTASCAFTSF
row,Sequence,binding signal
1,GGTTTCTTGGATTGGGCTGTGGCTGGCGTTGGTCGGAGGACGGAGTCACCTAGTGCAG,19100 fluorescence intensity (a.u.)
2,TTTTTCCCTGAAGCTCCTGTGTGTCATCTCTCTTTTTCTTCGGAGTCACCTAGTGCAG,11100 fluorescence intensity (a.u.)
3,ACCCGTCTCTCTTTCTTTCTTTCTCTCTCTCCTGTGTTTTCGGAGTCACCTAGTGCAG,8600 fluorescence intensity (a.u.)
4,TACTTCCTTTGTCCCTAAATATTTGATGCCGTTGACTTTTCGGAGTCACCTAGTGCAG,23900 fluorescence intensity (a.u.)
5,ATTGAGATAGAGGGAGTGGTTGGGATGGTGAAGTTGCTATCGGAGTCACCTAGTGCAG,9450 fluorescence intensity (a.u.)
6,GGCTATCGGTGGGTGGGTGGGGTGTACTACTCCCCTATAACGGAGTCACCTAGTGCAG,22200 fluorescence intensity (a.u.)
7,ACAATTCACAAACGAACCTCTGCTGTTAGCCGCCTCTTTCCGGAGTCACCTAGTGCAG,8190 fluorescence intensity (a.u.)
8,TTCTTTTTCGTTTTCTTCTCATTCTTCTTTTTTTTCCTTTCGGAGTCACCTAGTGCAG,14300 fluorescence intensity (a.u.)
9,CTCTCCATCCGCTCGCGGCTCGCGCTCGCCCATCCAATCCCGGAGTCACCTAGTGCAG,10600 fluorescence intensity (a.u.)
10,GGCACGGTTTGAACGCATTACCCATTCCCCGTTTGACTTCCGGAGTCACCTAGTGCAG,12800 fluorescence intensity (a.u.)
11,GCGTGGTTGATTTTTAGTCTTGTCGACTTCGACTTTAAGCCGGAGTCACCTAGTGCAG,9120 fluorescence intensity (a.u.)
12,TCAATTATTCAGGGTTTCTTCTGGTTCTTGTCTCGCCATGCGGAGTCACCTAGTGCAG,8630 fluorescence intensity (a.u.)
13,CTCTCATGTATATACATTAATTATGTTTTTGTCCCCATTTCGGAGTCACCTAGTGCAG,9950 fluorescence intensity (a.u.)
14,AATGGTTTTATCGTTTTACGTGTGTACACCACTTATATATCGGAGTCACCTAGTGCAG,8060 fluorescence intensity (a.u.)
15,CTTGCTCTCCTCTCTCGTGCTCCATCGATCGATCGATCTCCGGAGTCACCTAGTGCAG,9660 fluorescence intensity (a.u.)
16,CTAATACGTGGGTCTCACTATTGTCTTCTTGTTTGACTGACGGAGTCACCTAGTGCAG,10700 fluorescence intensity (a.u.)
17,CCAAGCTTGTCGTGCCCGTATGTTCGCGTCCATCGTTGACCGGAGTCACCTAGTGCAG,19800 fluorescence intensity (a.u.)
18,GAGGAAACATCTATCCCGGTCAAAGCCTGAGCATGTACACCGGAGTCACCTAGTGCAG,8210 fluorescence intensity (a.u.)
19,GTCTTTTGGTGGGTGGGAAATCACTTCCATTTCCCATTAGCGGAGTCACCTAGTGCAG,11300 fluorescence intensity (a.u.)
20,AGGTGGTGTTTGGTTGGAGGGGCTAAAGTGGGGCTAAACTCGGAGTCACCTAGTGCAG,20000 fluorescence intensity (a.u.)

row,Sequence,binding signal
1,GAGGAGAGCAGAACAGAACAAGAGGAGGAGAACAAAAAAACGGAGTCACCTAGTGCAG,8230 fluorescence intensity (a.u.)
2,GGTTATTATATCTACAAAATTCTTGCACACCTCAGCAATGCGGAGTCACCTAGTGCAG,8090 fluorescence intensity (a.u.)
3,TAGAAGAGCGCGTTGACACCGTTGACTTTGGATTTTCCGTCGGAGTCACCTAGTGCAG,18700 fluorescence intensity (a.u.)
4,CACGCACCCTCTTTCCCGTGCTTCGTGTGCCCTTCGATCGCGGAGTCACCTAGTGCAG,9430 fluorescence intensity (a.u.)
5,GTGGAGGTCGGGGTCGGGGAGGATGAGGAGGAGGGTGTGGCGGAGTCACCTAGTGCAG,10100 fluorescence intensity (a.u.)
6,ATATATATATATATATATATATATATATATAGTGGAATGACGGAGTCACCTAGTGCAG,12300 fluorescence intensity (a.u.)
7,AGTTACTGAGTTAGACGTCTCAAGCTGTGTCGTGGAATAACGGAGTCACCTAGTGCAG,8700 fluorescence intensity (a.u.)
8,ACCTGACGGCCCAACCAGGCGACCGCTCTCTCCGTTTTCCCGGAGTCACCTAGTGCAG,8070 fluorescence intensity (a.u.)
9,CGGCTCGGCTCGGCTCGCGCGGCGGCGGCGGCGGGGCGGCCGGAGTCACCTAGTGCAG,8890 fluorescence intensity (a.u.)
10,ATGAGTATATATAAGCTTAGTCTCTTTTCTTTTCTTTCTTCGGAGTCACCTAGTGCAG,8940 fluorescence intensity (a.u.)
11,CCTCTTCTCCTTCGGTGTGTTCGTCGATGTGCTTTGCTGACGGAGTCACCTAGTGCAG,8580 fluorescence intensity (a.u.)
12,CGATCCGCTTGCAGGCGGCGGCGGCGGGAGGGTGGTGGGGCGGAGTCACCTAGTGCAG,18000 fluorescence intensity (a.u.)
13,GGAGTTTGGTTGGTTGGTGGTGTTCTTGACGGGGCATGGACGGAGTCACCTAGTGCAG,31200 fluorescence intensity (a.u.)
14,TTGACTTTTTAAAATATGTTTGACCGTTCGTCTTATTCAACGGAGTCACCTAGTGCAG,8040 fluorescence intensity (a.u.)
15,AGTTTTTGGTAGTTTAGTTTGATACACCACTTCGTTTGATCGGAGTCACCTAGTGCAG,18600 fluorescence intensity (a.u.)
16,TGTCTTAATTTCGTGGAAGGCCATAGCGGAGAGATCAAAACGGAGTCACCTAGTGCAG,17400 fluorescence intensity (a.u.)
17,TGGCGGATTGATCTGGAGGTGGGCTTGTTGGGGTTGCTGTCGGAGTCACCTAGTGCAG,18200 fluorescence intensity (a.u.)
18,CTGTCCTCTATCGATTGTTCTGACTTGGGTCACCATGTAACGGAGTCACCTAGTGCAG,8990 fluorescence intensity (a.u.)
19,GCCGCATGGTGGTGCTGGTTGGGGTGGTGGTGGTGGCGGCCGGAGTCACCTAGTGCAG,14800 fluorescence intensity (a.u.)
20,GCGGCCGGCCGAGGGGTGGGAGCCGTCCGATCGCGGCGCGCGGAGTCACCTAGTGCAG,8550 fluorescence intensity (a.u.)

row,Sequence,binding signal
1,GTTTGTGGTTCAGTTTTTGTCCCCATGGGTCTCTTAGCGGCGGAGTCACCTAGTGCAG,9120 fluorescence intensity (a.u.)
2,TCTCCCCTTTCTGCTTCTGCTGCTTCTCCCTTTCCCTCTCCGGAGTCACCTAGTGCAG,8200 fluorescence intensity (a.u.)
3,CACATGTTATTACCACCTCATTTTGCGTAAAACACTTAATCGGAGTCACCTAGTGCAG,8460 fluorescence intensity (a.u.)
4,GTTGCATTTGCCGCTGCGACACGGACCCCGCCTTAATAACCGGAGTCACCTAGTGCAG,9020 fluorescence intensity (a.u.)
5,GATCGTGGAATTAATTCCACCTTAGTTGTTATGGGCGGGTCGGAGTCACCTAGTGCAG,11400 fluorescence intensity (a.u.)
6,GTCTCCGCGCGCGCTCTCTCTTTCGTTCACTCTCGCTTTCCGGAGTCACCTAGTGCAG,14500 fluorescence intensity (a.u.)
7,CCACGTAGGCGCCACGTCAGCCAAAACCGCTCTTAAAACCCGGAGTCACCTAGTGCAG,8110 fluorescence intensity (a.u.)
8,CACTAAAGTTTCATTGGGTTTTCAGTTTTCACTTCATTATCGGAGTCACCTAGTGCAG,10700 fluorescence intensity (a.u.)
9,TCCCACGATTTCCTTTCCTGCTTTTCTCATCCCTTTTGTTCGGAGTCACCTAGTGCAG,16500 fluorescence intensity (a.u.)
10,ACGACCCTCTACATGTTGCTGCTGGCAGCCGCTCCCTCTCCGGAGTCACCTAGTGCAG,8660 fluorescence intensity (a.u.)
11,CCACACCACAGTCGCCTCTCTCCTCTTTCACCGAGAAGCGCGGAGTCACCTAGTGCAG,8150 fluorescence intensity (a.u.)
12,TGGTTTGGTTTGGTTCTTTGTTGTTGCTGCCGCTGCCGCGCGGAGTCACCTAGTGCAG,31400 fluorescence intensity (a.u.)
13,GTAGTAGGGGAGGAGTGTATCTAGTAGTATAGGGAGGGAGCGGAGTCACCTAGTGCAG,13000 fluorescence intensity (a.u.)
14,TCCTACACCACCCCGTTCTCGCGCCCATCGATCCAACCGACGGAGTCACCTAGTGCAG,8920 fluorescence intensity (a.u.)
15,CGCACCGTCGACTAGTCCCGTCCCGTCGCGCCGTTGCCTTCGGAGTCACCTAGTGCAG,8590 fluorescence intensity (a.u.)
16,CTTGTTACTAATATACTAGTATTTGAGTGTTACACGTTTTCGGAGTCACCTAGTGCAG,8380 fluorescence intensity (a.u.)
17,TGTGTTGGTGATGTCGATGTGTGGGTGGTGGTTTTTTTTTCGGAGTCACCTAGTGCAG,13800 fluorescence intensity (a.u.)
18,ATTCTGTTATGAACTATGTAAACCTTCTCATGTATATTCACGGAGTCACCTAGTGCAG,8840 fluorescence intensity (a.u.)
